Test [1] is described as follows: blockers of IL-6 STAT3 signaling – U3A cells, luciferase, luminescence, confirmation (AID 1265;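 active means inhibition above the hit cutoff computed for the primary STAT3 screen, cut at about 44% in these data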;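 further: 0% = IL-6 plus DMSO and 100% = IL-6 plus nifuroxazide control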). The following applies: IL-6 STAT3 luciferase reporter, at 5.7 µM, stronger effect = higher value, cell line lacks STAT1.
Test [2] is described as follows: inhibition of TNF-alpha-driven NF-kB transcription – cell-based, HEK293T, luciferase, TNF-alpha stimulus, counter-screen for STAT3 inhibitor project, confirmation (AID 1308).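 Further: 0% = TNF-alpha with DMSO and 100% = TNF-alpha with MG high control.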 The following applies: HEK293T NF-kB luciferase reporter, TNF-alpha induced; at 5.7 µM; stronger effect = higher value.
Test [3] can be described thus: inhibition of STAT1-driven transcription – cell-based, NIH 3T3, luciferase luminescence, IFN-gamma, counter-screen for STAT3 inhibitor project, confirmation (AID 1317;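 active means inhibition above the mean plus 3 SD of solvent-only control wells, limit set per screening run, cut at about 16% in these data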;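 further: 0% = DMSO with IFN-gamma and 100% = nifuroxazide control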). The following applies: NIH 3T3 STAT1-luciferase reporter, IFN-gamma induced, at 5.7 µM, stronger effect = higher value.
Test [4] has as its target Nuclear receptor coactivator 3 (Homo sapiens) (UniProt Q9Y6Q9). The test can be described thus: NCOA3 GAL4-fusion reporter inhibition – cell-based, luminescence, quadruplicate, confirmation (AID 588792;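 active means mean inhibition over 43.08%, the solvent-only control mean plus 3 SD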;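 further: 0% = DMSO treated cells and 100% = gossypol at 36 µM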). The following applies: HEK293 GAL4-SRC3 luciferase reporter, at 3.6 µM, stronger effect = higher value. For orientation: A reporter such as luciferase makes a cellular process visible.

For test [5], the system named is transactivating tegument protein VP16 (Human herpesvirus 1), Gal4-VP16 luciferase reporter. Nature of the test: repression of VP16-driven luciferase reporter – cell-based, luminescence, high throughput, counter-screen for SRC3 inhibitor project (AID 588794; in the data active means inhibition above about 30%). As to conditions: mammalian cells, at 3.6 µM, stronger effect = higher value.
Test [6] in a line: VP16-driven transactivation reporter suppression – cell-based, luminescence, HEK293, counter-screen for COUP-TFII antagonist project (AID 687007; in the data active means inhibition above about 13%). As to conditions: HEK293 Gal4-VP16 luciferase reporter, at 8.5 µM, stronger effect = higher value.
Test [7] deals with COUP transcription factor 2 (Homo sapiens) (UniProt P24468). Nature of the test: retest of COUP-TFII reporter suppressors – cell-based, luciferase reporter, HEK293, triplicate, confirmation (AID 687008;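 active means mean inhibition over three repeats above a set limit taken from the earlier primary screen, cut at about 38% in these data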;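 further: 100% = cells given the luciferase reporter alone without the COUP-TF2 vector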). The following applies: HEK293 NGFI-A luciferase reporter, luminescence; at 8.5 µM; stronger effect = higher value.
Test [8] deals with DAF-12 nuclear receptor (Heterodera glycines), GAL4-LBD fusion. The test can be described thus: hgDAF-12 GAL4 fusion reporter activation, retest – cell-based, luminescence, HEK293, GAL4-LBD fusion, confirmation (AID 743050;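 active means mean activation over triplicate wells above the hit cutoff derived from the earlier primary screen, cut at about 11% in these data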;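 further: 0% = DMSO low control and 100% = 2 mM sodium butyrate high control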). As to conditions: HEK293 GAL4-hgDAF12 luciferase reporter, agonist mode; at 6.8 µM; stronger effect = higher value; percent of butyrate response.
In test [9] the target is Oxysterols receptor LXR-beta (Homo sapiens) (UniProt P55055). Nature of the test: nonspecific reporter activation via LXR – cell-based, luminescence, HEK293, H. glycines campaign, counter-screen for hgDAF-12 agonist project, confirmation (AID 743051;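 active means mean activation of the triplicate above a set limit carried over from the primary screen, none filed active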). The following applies: HEK293 Gal4-LXR luciferase reporter, 24 h; at 6.8 µM; stronger effect = higher value.
The target of test [10] is Photoreceptor-specific nuclear receptor (Homo sapiens) (UniProt Q9Y5X4). Nature of the test: retest of NR2E3-NCOR disrupting agonists – cell-based, luminescence, CHO-S two-hybrid, confirmation (AID 624378;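 active means average inhibition above a cutoff equal to the mean inhibition of all tested compounds plus one SD, cut at about 70% in these data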;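 further: 0% = DMSO in NR2E3 cells and 100% = DMSO in cells lacking NR2E3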). As to conditions: CHO-S mammalian two-hybrid NR2E3-NCOR, luciferase luminescence; at 3.98 µM; stronger effect = higher value.
Test [11] in a line: nonselective effects on VP16 transactivation – cell-based, luminescence, CHO-S, high throughput, counter-screen for NR2E3 agonist project, confirmation (AID 624379;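 active means mean inhibition above a cutoff equal to the average over all tested compounds plus one standard deviation, cut at about 70% in these data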;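 further: 0% = DMSO with VP16-transfected cells and 100% = DMSO with cells lacking VP16; higher means less reporter light so more repression of VP16 activity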). The following applies: CHO-S GAL4-VP16 luciferase reporter, at 3.98 µM, stronger effect = higher value. Background: A counterscreen serves to expose hits that act by an unwanted route or on another target.
Test [12] has as its target Oxysterols receptor LXR-beta (Homo sapiens) (UniProt P55055). The test can be described thus: nonspecific reporter activation via LXR – cell-based, luminescence, HEK293, H. contortus campaign, counter-screen for hcDAF-12 agonist project, confirmation (AID 743027;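 active means mean percent activation of the reporter above a cutoff set as the average over tested compounds plus their standard deviation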). As to conditions: HEK293 Gal4-LXR tk-luc reporter, 24 h, at 6.8 µM, stronger effect = higher value, normalized: DMSO 0%, positive control 100%.

Test [13] relates to Nuclear hormone receptor DAF-12 (Haemonchus contortus). Nature of the test: hcDAF-12 luciferase reporter activation, retest – cell-based, luminescence, HEK293, lit1-tk-luc, triplicate, confirmation (AID 743032;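 active means mean activation across triplicate tests above the threshold derived from the earlier primary screen, cut at about 5.5% in these data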;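 further: 0% = DMSO only wells and 100% = 3 µM Δ7-dafachronic acid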). As to conditions: HEK293 hcDAF-12 lit1-tk-luc reporter, at 6.8 µM, stronger effect = higher value, % of Δ7-dafachronic acid response.
For test [14], the target named is Peroxisome proliferator-activated receptor gamma (Homo sapiens) (UniProt P37231). The test can be described thus: retested PPARg-SRC-2 recruitment enhancers – biochemical, HTS, confirmation (AID 1297; in the data active means activation above about 22%;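 further: 0% = vehicle alone and 100% = reference agonist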). As to conditions: biochemical SRC-2 recruitment by PPARgamma; at 8 µM; stronger effect = higher value.
The target is the same in test [15]. Nature of the test: retest of SRC-1 recruitment enhancers for PPARgamma – biochemical, confirmation (AID 1300; in the data active means activation above about 20%;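 further: 0% = vehicle wells and 100% = reference agonist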). As to conditions: PPARgamma–SRC-1 coactivator recruitment biochemical assay; at 8 µM; stronger effect = higher value.
The target of test [16] is Peroxisome proliferator-activated receptor gamma (Homo sapiens) + Nuclear receptor coactivator 3 (Homo sapiens) (UniProt P37231+Q9Y6Q9). Nature of the test: agonists promoting SRC-3 binding to PPARgamma – biochemical, confirmation (AID 1301; in the data active means activation above about 24%;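 further: 0% = vehicle wells and 100% = reference agonist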). As to conditions: biochemical PPARgamma-SRC-3 coactivator recruitment, agonist mode; at 8 µM; stronger effect = higher value.
Test [17] has as its target Galanin receptor type 2 (Homo sapiens) (UniProt O43603). Nature of the test: blockers of human galanin receptor 2 – cell-based, confirmation (AID 866; in the data active means inhibition above about 27%;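 further: cells stimulated with galanin at about its EC80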). The following applies: GALR2-expressing cells, antagonist mode, at 4 µM, stronger effect = higher value.
Test [18] in a line: nonspecific BLA reporter inhibition – CHO NFAT-bla cells, FRET readout, counter-screen for GALR2 antagonist project, confirmation (AID 867;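 active means inhibition above the mean inhibition across tested compounds plus 3 SD, cut at about 27% in these data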;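 further: 0% = 500 nM thapsigargin stimulated wells and 100% = unstimulated BSA only wells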). The following applies: beta-lactamase FRET, thapsigargin-stimulated, at 4.2 µM, stronger effect = higher value.
For test [19], the target named is Sphingosine 1-phosphate receptor 4 (Homo sapiens) (UniProt O95977). The test can be described thus: blockers of human S1P4 signalling – cell-based, confirmation (AID 1524; in the data active means inhibition above about 30%). As to conditions: S1P4-expressing cell line, antagonist mode, reporter read-out; at 4.98 µM; stronger effect = higher value.
Test [20] addresses Sphingosine 1-phosphate receptor 1 (Homo sapiens) (UniProt P21453). The test can be described thus: blockade of human S1P1 receptor – cell-based, counter-screen for S1P4 antagonist project (AID 1564; in the data active means inhibition above about 40%;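 further: receptor stimulated with S1P near its EC80; 0% = agonist stimulated wells and 100% = vehicle only wells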). As to conditions: cell-based S1P1 antagonist counterscreen, at 4.98 µM, stronger effect = higher value.

A number with no mark means an inactive call. The list shows a part of the results. Active and inactive are the calls of the source.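 How the source made its calls, unless noted: active means inhibition above the mean of solvent-only control wells plus 3 SD, cutoff set per campaign (cut at about 13% in these data); inactive means the rest.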

COUP transcription factor 2 (Homo sapiens), sequence (P24468 whole entry, looked up, the tested form may be a part): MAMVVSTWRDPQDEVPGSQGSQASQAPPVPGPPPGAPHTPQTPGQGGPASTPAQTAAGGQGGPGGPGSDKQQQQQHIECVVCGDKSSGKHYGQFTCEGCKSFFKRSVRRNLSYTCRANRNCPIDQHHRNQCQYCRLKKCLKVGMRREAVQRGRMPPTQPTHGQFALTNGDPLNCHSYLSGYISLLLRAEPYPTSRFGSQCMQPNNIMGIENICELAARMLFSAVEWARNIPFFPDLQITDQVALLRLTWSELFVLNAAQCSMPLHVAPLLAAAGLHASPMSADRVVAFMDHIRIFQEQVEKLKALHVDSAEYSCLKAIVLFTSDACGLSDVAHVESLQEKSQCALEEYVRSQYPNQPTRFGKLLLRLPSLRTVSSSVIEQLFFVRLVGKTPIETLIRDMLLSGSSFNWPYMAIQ
Photoreceptor-specific nuclear receptor (Homo sapiens), sequence (Q9Y5X4 whole entry, looked up): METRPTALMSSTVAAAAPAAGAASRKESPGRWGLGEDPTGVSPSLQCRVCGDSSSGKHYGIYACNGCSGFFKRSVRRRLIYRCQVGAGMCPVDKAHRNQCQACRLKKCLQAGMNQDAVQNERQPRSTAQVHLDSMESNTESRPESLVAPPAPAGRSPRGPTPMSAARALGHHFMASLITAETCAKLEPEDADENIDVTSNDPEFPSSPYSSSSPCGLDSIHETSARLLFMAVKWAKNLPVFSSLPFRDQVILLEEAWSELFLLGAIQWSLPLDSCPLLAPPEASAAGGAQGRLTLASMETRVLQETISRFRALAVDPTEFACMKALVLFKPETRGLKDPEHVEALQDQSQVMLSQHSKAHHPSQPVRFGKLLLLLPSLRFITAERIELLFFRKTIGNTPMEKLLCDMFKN
Oxysterols receptor LXR-beta (Homo sapiens), sequence (P55055 whole entry, looked up, the tested form may be a part): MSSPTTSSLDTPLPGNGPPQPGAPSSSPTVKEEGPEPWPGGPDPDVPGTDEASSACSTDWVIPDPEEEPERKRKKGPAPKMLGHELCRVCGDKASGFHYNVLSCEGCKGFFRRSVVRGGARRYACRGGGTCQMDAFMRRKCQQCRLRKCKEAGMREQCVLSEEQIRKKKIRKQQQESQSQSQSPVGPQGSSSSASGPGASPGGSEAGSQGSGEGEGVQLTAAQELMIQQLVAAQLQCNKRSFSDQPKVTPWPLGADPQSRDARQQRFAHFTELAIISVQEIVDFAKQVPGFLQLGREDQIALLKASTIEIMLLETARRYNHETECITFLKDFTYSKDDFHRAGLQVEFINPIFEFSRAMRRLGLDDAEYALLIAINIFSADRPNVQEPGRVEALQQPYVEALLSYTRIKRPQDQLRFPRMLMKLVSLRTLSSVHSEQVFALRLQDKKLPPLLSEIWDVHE
Peroxisome proliferator-activated receptor gamma (Homo sapiens), sequence (P37231 whole entry, looked up): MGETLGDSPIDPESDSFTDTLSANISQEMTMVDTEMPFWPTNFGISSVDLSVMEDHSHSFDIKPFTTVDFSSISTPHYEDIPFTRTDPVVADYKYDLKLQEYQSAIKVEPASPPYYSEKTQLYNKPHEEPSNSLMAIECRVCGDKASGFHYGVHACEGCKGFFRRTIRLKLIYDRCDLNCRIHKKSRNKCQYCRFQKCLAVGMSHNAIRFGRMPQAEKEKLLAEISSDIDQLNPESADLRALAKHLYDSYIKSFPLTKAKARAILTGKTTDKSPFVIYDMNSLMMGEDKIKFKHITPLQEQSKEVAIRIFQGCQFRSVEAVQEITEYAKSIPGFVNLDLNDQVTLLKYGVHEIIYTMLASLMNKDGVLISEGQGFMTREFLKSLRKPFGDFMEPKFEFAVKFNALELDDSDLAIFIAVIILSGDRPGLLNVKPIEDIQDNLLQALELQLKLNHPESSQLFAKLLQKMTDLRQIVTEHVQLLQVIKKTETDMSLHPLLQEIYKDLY
Sphingosine 1-phosphate receptor 1 (Homo sapiens), sequence (P21453 whole entry, looked up): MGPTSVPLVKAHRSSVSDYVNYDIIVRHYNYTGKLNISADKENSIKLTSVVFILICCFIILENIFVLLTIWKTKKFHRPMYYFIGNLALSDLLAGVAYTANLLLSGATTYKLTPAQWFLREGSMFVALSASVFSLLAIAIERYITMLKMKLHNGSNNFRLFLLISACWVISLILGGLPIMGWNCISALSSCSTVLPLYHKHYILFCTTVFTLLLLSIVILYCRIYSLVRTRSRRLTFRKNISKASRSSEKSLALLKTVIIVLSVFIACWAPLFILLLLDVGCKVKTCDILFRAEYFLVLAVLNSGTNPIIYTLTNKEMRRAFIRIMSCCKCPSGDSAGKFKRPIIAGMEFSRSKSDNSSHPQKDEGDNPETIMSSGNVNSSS
Sphingosine 1-phosphate receptor 4 (Homo sapiens), sequence (O95977 whole entry, looked up): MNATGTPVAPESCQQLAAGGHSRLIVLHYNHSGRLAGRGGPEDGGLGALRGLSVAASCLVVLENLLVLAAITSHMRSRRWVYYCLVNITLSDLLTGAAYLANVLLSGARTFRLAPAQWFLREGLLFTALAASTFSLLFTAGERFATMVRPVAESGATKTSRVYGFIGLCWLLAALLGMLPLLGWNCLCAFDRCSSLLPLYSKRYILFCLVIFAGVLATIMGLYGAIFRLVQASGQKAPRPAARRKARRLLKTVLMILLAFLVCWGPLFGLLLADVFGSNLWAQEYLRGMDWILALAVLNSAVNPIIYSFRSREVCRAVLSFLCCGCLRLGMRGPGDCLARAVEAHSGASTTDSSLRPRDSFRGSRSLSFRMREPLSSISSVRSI
Peroxisome proliferator-activated receptor gamma (Homo sapiens) + Nuclear receptor coactivator 3 (Homo sapiens), sequence (P37231 whole entry, looked up): as the sequence (P37231 whole entry, looked up) above
Peroxisome proliferator-activated receptor gamma (Homo sapiens) + Nuclear receptor coactivator 3 (Homo sapiens), sequence (Q9Y6Q9 whole entry, looked up): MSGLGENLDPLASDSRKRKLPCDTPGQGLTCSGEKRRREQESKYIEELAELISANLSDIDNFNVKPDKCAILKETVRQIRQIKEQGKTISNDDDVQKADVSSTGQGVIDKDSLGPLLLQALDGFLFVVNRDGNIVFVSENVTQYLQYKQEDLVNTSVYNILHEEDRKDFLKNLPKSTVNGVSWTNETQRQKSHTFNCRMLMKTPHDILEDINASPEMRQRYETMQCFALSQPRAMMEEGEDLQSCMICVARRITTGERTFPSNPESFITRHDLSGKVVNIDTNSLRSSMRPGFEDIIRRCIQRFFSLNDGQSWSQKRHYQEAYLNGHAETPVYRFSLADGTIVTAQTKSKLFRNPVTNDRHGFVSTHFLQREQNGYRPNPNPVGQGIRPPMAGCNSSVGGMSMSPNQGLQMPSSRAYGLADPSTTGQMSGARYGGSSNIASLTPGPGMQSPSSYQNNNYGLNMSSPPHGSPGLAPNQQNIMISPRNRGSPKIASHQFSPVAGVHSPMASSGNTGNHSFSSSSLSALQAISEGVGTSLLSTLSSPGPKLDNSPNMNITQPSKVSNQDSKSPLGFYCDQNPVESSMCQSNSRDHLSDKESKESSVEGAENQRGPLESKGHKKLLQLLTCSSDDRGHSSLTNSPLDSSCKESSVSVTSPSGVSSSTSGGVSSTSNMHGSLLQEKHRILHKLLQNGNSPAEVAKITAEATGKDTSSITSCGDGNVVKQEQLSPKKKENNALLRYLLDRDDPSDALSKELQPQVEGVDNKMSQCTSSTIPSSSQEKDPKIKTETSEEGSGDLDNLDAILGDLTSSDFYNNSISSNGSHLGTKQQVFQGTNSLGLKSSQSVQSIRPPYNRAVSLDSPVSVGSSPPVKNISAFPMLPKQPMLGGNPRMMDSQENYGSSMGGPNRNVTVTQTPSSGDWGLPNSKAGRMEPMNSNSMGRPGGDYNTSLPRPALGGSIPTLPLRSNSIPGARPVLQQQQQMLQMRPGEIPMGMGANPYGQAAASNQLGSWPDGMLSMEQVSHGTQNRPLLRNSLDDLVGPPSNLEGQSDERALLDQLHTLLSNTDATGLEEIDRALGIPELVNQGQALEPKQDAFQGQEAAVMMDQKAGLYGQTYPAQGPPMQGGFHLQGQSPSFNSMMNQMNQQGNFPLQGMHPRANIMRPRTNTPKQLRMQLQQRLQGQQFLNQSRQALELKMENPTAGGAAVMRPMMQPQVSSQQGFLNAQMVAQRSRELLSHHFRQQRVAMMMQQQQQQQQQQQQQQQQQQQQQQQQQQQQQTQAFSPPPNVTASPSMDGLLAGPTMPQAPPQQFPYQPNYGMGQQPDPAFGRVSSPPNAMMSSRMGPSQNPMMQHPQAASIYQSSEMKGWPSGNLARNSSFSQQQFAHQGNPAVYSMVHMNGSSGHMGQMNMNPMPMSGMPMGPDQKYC
Galanin receptor type 2 (Homo sapiens), sequence (O43603 whole entry, looked up): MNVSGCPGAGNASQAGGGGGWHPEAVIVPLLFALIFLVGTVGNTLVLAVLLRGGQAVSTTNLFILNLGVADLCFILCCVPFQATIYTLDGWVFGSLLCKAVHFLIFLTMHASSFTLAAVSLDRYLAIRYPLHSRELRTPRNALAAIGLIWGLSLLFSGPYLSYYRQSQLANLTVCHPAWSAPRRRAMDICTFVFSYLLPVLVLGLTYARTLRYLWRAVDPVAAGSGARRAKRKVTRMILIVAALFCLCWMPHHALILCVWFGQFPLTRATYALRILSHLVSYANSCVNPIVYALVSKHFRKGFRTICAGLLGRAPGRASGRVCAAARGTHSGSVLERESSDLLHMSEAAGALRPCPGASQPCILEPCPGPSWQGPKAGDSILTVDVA
Nuclear receptor coactivator 3 (Homo sapiens), sequence (Q9Y6Q9 whole entry, looked up, the tested form may be a part): as the sequence (Q9Y6Q9 whole entry, looked up) above

As usually defined, the inhibition is the drop in the measured response relative to a control, in per cent. Regarding `CC(C)(CNC(=O)c1ccc(Cl)c(S(=O)(=O)N2CCc3ccccc3C2)c1)N1CCOCC1`, the inhibition is 57.1% (active) in test [1]; 13.4% (active) in [2]; 9% in [3]; 7.77% in test [4]; 32.8% (active) in test [5]; 0.6% in test [6]. Moreover, in [7], the inhibition was 38.9% (active).

`O=c1oc(/C=C/c2ccccc2)nc2ccccc12`: the inhibition was 10.7% in test [1], -7.17% in [2] and -42.9% in [3]. Also, the activation in test [8] is 14.4% (active); in test [9] it was 0.58%.

As to `CCOc1ccc(-c2nnc(-c3ccco3)o2)cc1`, the figures for the inhibition in test [1], in [2] and in [3] were 43.7% (active), 13.6% (active) and -56.6%, respectively. Further, the figures for the activation in test [8] and in test [9] were 15.5% (active) and 0.7%, respectively.

For `Cc1ccc(NC(=O)CN(C)CC(=O)Nc2cccc(F)c2)cc1[N+](=O)[O-]`, the inhibition in [1] is 35.9%; in test [2], 13% (active); in test [3] it was 19.3% (active); in test [10] it was 74.5% (active); in test [11], 86.7% (active); in [6] it was 1.63%. Further, the inhibition in test [7] was 51.8% (active).

Turning to `COc1cc(SC)ccc1C(=O)Nc1cc(C)ccn1`, the inhibition was 8.73% in test [1], -35.4% in [2] and -139% in test [3]. For the same compound, the activation is 1.02% in [12], 4.37% in test [13], 17.2% (active) in test [8] and 1.05% in test [9].

Take `O=C(Nc1ccc(Cl)cn1)c1ccc2c(c1)OCCO2`: the inhibition in test [1] is 26.7%; in test [2] it was -3.07%; in test [3], -103%. The activation is 13.4% (active) in test [8] and 0.89% in test [9].

For the compound `Cc1cc(C)c2c(c1)cc(C)c1nnc(SCC(=O)Nc3cc(C)on3)n12`, the activation in test [14] was 18.6%; in test [15], 17.6%; in [16], 12.5%.

As to `Cc1ccc(F)cc1NC(=O)Cc1nn(C)c(=O)c2ccccc12`, the inhibition was 33.5% (active) in test [17]; 12.4% in [18]; 51.9% (active) in [1]; 16.1% (active) in [2]; 21.2% (active) in [3]; 65.1% in [10]. In addition, the inhibition is 61.5% in test [11], 9% in test [6] and 48.1% (active) in test [7].

On to `CCCOc1ccc(C(=O)NCCc2ccccc2)cc1`, for which the values for the inhibition in test [1], in test [2] and in test [3] were 11.6%, -7.27% and -61.1%, respectively. In addition, the activation is 1.59% in [12], 7.43% (active) in [13], 14.1% (active) in test [8] and 0.6% in test [9].

Turning to `Cc1csc(SCC(=O)Nc2sccc2C#N)n1`, the inhibition is 7.4% in [1], -23.8% in [2] and -80.2% in test [3]. For the same compound, the activation in test [12] was 1.59%; in test [13], 10.3% (active).

With `COc1ccc(S(=O)(=O)Nc2ccc3oc(C)c(C(C)=O)c3c2)cc1`, the inhibition is 32.3% in test [1]; 13.4% (active) in test [2]; 20.4% (active) in test [3]; 93% (active) in [10]; 79.4% (active) in [11]; 1.7% in test [6]. Also, the inhibition in [7] was 20.7%.

As to `C=CS(=O)c1sc(Cl)c(N2CCOCC2)c1[N+](=O)[O-]` (centres undefined), the inhibition in test [19] was 102% (active); in [20], 12.4%.

Source of the values: PubChem BioAssay.
